High-throughput results as filed in PubChem.
A selection: hits, their analogues and other compounds. The true share with any hit is near 12%.
Pf growth 48h – Primary qHTS for delayed death inhibitors of the malarial parasite plastid, 48 hour incubation | P. falciparum luciferase growth in erythrocytes, 48 h | Potency, µM (top dose mostly 28.7 µM), without a hit: at the top dose activity change, negative = inhibition, actives largely listed as inhibitors | AID 504832, 2011 | actives 5.9% (n = 310,000); also: % is scaled to controls: 0 for no effect and ±100 for the full control effect
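Luciferase-expressing parasites in RBCs, 2% Hct / 0.1% parasitemia final; RPMI 1640 + 0.5% Albumax; 37 C, 5% CO2, one generation; luminescence read-out, lower signal = inhibition.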
Sm TGR block – qHTS Assay for the Inhibitors of Schistosoma Mansoni Peroxiredoxins; Schistosoma mansoni thioredoxin glutathione reductase (TGR), Q962Y6; purified TGR, DTNB reduction, TNB absorbance 405 nm; Potency, µM (highest dose often 114 µM), for inactives: top-dose activity change, negative = inhibition, hits mostly inhibitors; actives 3% (n = 360,000); also: % is scaled to controls: 0 for no effect and ±100 for the full control effect; nearly all actives have a fitted effect of over 60% in size
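Kinetic colorimetric format: TGR-catalysed, NADPH-driven DTNB reduction monitored via TNB absorbance. Enzyme dispensed at 20 nM; compound exposure 15 min at room temperature before reaction start.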
AmpC inh detg – qHTS Inhibitors of AmpC Beta-Lactamase (assay with detergent); AmpC hydrolysis of nitrocefin, absorbance 480 nm, 0.01% Triton; Potency, µM (highest dose often 114 µM), inactives show at the top dose activity change, negative = inhibition, usual class: inhibitors; actives 0.041% (n = 370,000);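 also: 0% = no-compound wells and -100% = no-enzyme wells; nearly all actives have a fitted effect of over 25% in size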
Target sequence (P00811 whole entry, looked up): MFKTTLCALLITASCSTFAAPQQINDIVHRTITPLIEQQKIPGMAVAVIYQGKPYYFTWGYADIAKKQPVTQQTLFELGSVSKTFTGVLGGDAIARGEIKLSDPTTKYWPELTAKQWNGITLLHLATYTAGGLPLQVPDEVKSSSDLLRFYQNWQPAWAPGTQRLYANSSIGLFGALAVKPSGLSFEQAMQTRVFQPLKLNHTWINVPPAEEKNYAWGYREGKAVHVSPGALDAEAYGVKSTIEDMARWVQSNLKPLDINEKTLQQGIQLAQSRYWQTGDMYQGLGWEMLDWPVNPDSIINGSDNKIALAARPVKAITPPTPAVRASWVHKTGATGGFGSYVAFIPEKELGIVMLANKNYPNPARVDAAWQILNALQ
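AmpC (5.3 nM in the dispensed reagent) in 20 mM phosphate pH 7.0 with 0.01% (detergent screen) or 0.0001% Triton X-100 was preincubated with compounds for 15 min at room temperature. Nitrocefin was then added from an 800 uM solution, and hydrolysis was followed at 480 nm.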
SARS PLpro yeast – qHTS of Yeast-based Assay for SARS-CoV PLP; S. cerevisiae expressing SARS-CoV PLpro, growth rescue; actives 0.19% (n = 330,000); AID 485353, 2010; Potency, µM (titrated, usually from 32.9 µM), inactives show at the highest dose activity, positive = growth rescue, actives largely listed as activators; calls by dose curve; also: 0% is about no effect; nearly all actives have a fitted effect of over 55% in size
Pf growth 96h – Primary qHTS for delayed death inhibitors of the malarial parasite plastid, 96 hour incubation | P. falciparum luciferase reporter growth, 96 h | Potency, µM (top dose mostly 28.7 µM), without a hit: at the top dose activity change, negative = inhibition, actives largely listed as inhibitors | actives 6.9% (n = 320,000); also: % is scaled to controls: 0 for no effect and ±100 for the full control effect
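Parasite growth measured via integrated firefly luciferase reporter in P. falciparum. Infected erythrocytes at 2% hematocrit, 0.05% parasitemia final were treated 96 hours at 37 C under 5% CO2, and luminescence was read.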
AmpC no deterg – qHTS Inhibitors of AmpC Beta-Lactamase (assay without detergent). Potency, µM (titrated, usually from 57.1 µM), for the others: top-dose activity change, negative = inhibition, hits mostly inhibitors. actives 0.52% (n = 330,000). AmpC nitrocefin hydrolysis, absorbance 480 nm, 0.0001% Triton. AID 485341, 2010. P00811;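 also: plate controls were no compound for no effect and no enzyme for full effect; nearly all actives have a fitted effect of over 20% in size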
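20 mM phosphate pH 7.0 + 0.01% (detergent screen) or 0.0001% Triton X-100; 5.3 nM AmpC reagent; cpd preinc 15 min RT; nitrocefin (800 uM stock) to start; A480 q20 s × 4 min; Activity was normalised to no-enzyme and no-compound control wells.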
* hit, by the source's call; ? = inconclusive; nt = no result given; [ ] = another dose, or the depositor's remark. Unless noted, calls follow the shape of the dose curve; as a rule, active = well fitted curve in the direction sought with a large enough effect; inconclusive = small, poorly fitted or top-dose-only effect, or another doubt; inactive = no such curve, though single readings can be large; an effect the other way counts as inactive or inconclusive. Potency is read from the fitted curve at half-maximal effect.

SMILES	Pf growth 48h	Sm TGR block	AmpC inh detg	SARS PLpro yeast	Pf growth 96h	AmpC no deterg
O=C(NC1CCCC1)C1CCN(S(=O)(=O)c2ccccc2)CC1	?	2%	?	0%	2%	-14%
CCc1cccc2c(-c3ccc(F)cc3)nc(SCC(=O)Nc3ccccc3)nc12	nt	1%	-2%	nt	nt	nt
NC(=O)c1cc2c(s1)-c1cc(Cl)ccc1SC2	39%	4%	-1%	0%	62%	-7%
Cc1nc2cc(F)ccc2n1C1CCN(Cc2nnnn2CCc2ccccc2)CC1	9.3µM*	8%	0%	3%	?	201%
COc1ccc(CSc2nc(CSC)cc(N3CCOCC3)n2)cc1	12µM*	19%	-1%	14%	?	41%
Cc1ccccc1CC(=O)OCC(=O)Nc1ccc(C)c(S(=O)(=O)N2CCCCC2)c1	10µM*	0%	9%	1%	?	-26%
Cc1ccc(CNC(=O)c2ccc(N3CCC4(CC3)CC(c3cccc(Br)c3)=NO4)c(NC(=O)c3ccco3)c2)cc1	1.7µM*	-15%	-6%	-3%	3.7µM*	-24%
COc1ccc(-c2nn(-c3ccccc3)cc2C(=O)NC(=S)Nc2cc(Cl)ccc2Cl)cc1	2.9µM*	-15%	-3%	1%	5.2µM*	-28%
CCOC(=O)C1=C(C)NC(=O)NC1/C(C)=C/c1ccccc1 (stereo not drawn)	-5%	-10%	?	0%	nt	-10%
Cc1cc(C)n(C(=O)c2ccc(C)c(S(=O)(=O)N3CCCC3)c2)n1	-9%	-10%	-7%	-1%	0%	-30%
COc1ccc(CNC(=O)CSc2ncc(S(=O)(=O)c3ccc(C)c(Cl)c3)c(=O)[nH]2)cc1	nt	-4%	13%	nt	nt	nt
COc1nc(N=C(N)N)nc2ccc(C)cc12	2.6µM*	-5%	-1%	-4%	?	-21%
Cc1cccc(-c2nc3c4ccccc4n(Cc4cccc(Cl)c4)c(=O)n3n2)c1	nt	-2%	1%	nt	nt	nt
NC(=O)c1c(NC(=O)CSc2nnc(Cc3ccccc3)n2Cc2ccco2)sc2c1CCC2	?	25µM*	-8%	4%	-29%	-21%
CCOC(=O)c1cc(CC)sc1NC(=O)c1cc(OCC)c(OCC)c(OCC)c1	8.3µM*	-16%	2%	1%	5.9µM*	-18%
CC(=O)c1ccc(N2CCN(c3ncnc4c3cnn4-c3cc(Cl)ccc3C)CC2)cc1	nt	-8%	-4%	nt	nt	nt
COc1ccc(C(=O)CCc2nc3ccccc3s2)cc1	36%	0%	?	-7%	?	-33%
CS(=O)(=O)Nc1ccc(C(=O)Nc2ccccc2C(=O)N2CCCC2)cc1	-5%	4%	4%	16µM*	nt	-9%
O=C(N/N=C/C=C/c1ccco1)/C(=C/c1ccccc1)NC(=O)c1ccccc1	10%	45µM*	?	3%	?	-41%
Cc1ccccc1S(=O)(=O)NC1OC(=O)C(Oc2ccccc2)=C1Br (stereo not drawn)	0%	8.9µM*	7%	-1%	96%	-14%
O=C(O)C1CCN(c2c([N+](=O)[O-])cc(C(F)(F)F)cc2[N+](=O)[O-])CC1	-23%	14%	-3%	-7%	-13%	-14%
COc1cccc(CNC(=O)CCCNC(=O)c2ccc(Cl)cc2)c1	?	22µM*	-3%	9%	?	30%
COc1ccccc1N(O)C1CC(=O)N(c2ccc(Br)cc2)C1=O (stereo not drawn)	4%	2.8µM*	?	-21%	16%	?
COC(=O)CC[C@H](N)C(=O)O	2%	nt	nt	nt	-25%	nt
COc1cccc(C(=O)Nc2nc(-c3nnn(-c4cccc(Cl)c4C)c3C)ns2)c1	nt	10%	-1%	nt	nt	nt
Cc1ncsc1C(=O)N1N=C2/C(=C/c3ccc(N4CCOCC4)cc3)CCCC2C1c1ccc(N2CCOCC2)cc1 (stereo not drawn)	?	-14%	-1%	5%	5.2µM*	39%
